Values joined by “and” are separate entries in the source; they are usually repeats but may differ in a detail not shown here. Equal values may be shown once. Inconclusive results are not listed. Active and inactive are the calls of the source. Calls come from the whole dose curve; as a rule, active = well fitted curve in the direction sought with a large enough effect; inconclusive = small, poorly fitted or top-dose-only effect, or another doubt; inactive = no such curve, though single readings can be large; an effect the other way counts as inactive or inconclusive.
Tests used:
[1] = biological target: Phospholipid hydroperoxide glutathione peroxidase GPX4 (Homo sapiens) (UniProt P36969); experiment: Primary qHTS Assay for Inhibitors of Recombinant Selenoprotein Glutathione Peroxidase 4 (GPX4) (AID 1845192); note: nearly all actives have a fitted effect of over 65% in size; note: potency is the fitted concentration of half-maximal effect; for activity change, negative = inhibition: series mostly up to about 50 µM; % is set by controls: 0 for no effect and ±100 for the full control effect
Sequence of Phospholipid hydroperoxide glutathione peroxidase GPX4 (Homo sapiens) (P36969 whole entry, looked up): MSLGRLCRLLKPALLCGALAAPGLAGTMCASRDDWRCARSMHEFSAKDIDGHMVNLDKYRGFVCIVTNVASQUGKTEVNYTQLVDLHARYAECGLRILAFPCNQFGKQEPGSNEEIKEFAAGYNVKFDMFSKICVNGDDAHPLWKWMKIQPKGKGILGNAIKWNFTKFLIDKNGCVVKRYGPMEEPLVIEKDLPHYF
Method in brief: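 GR-coupled readout: 100 nM GR, 1 mM GSH, 0.5 mM NADPH; NADPH fluorescence (ex 340/em 450 nm) read at t=0 and after 15 min RT. GPX4 200 nM, preincubated 30 min with compound; substrate 0.5 mM CHP.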

[2] = biological target: Luciferin 4-monooxygenase (Photinus pyralis) (UniProt P08659); experiment: Primary firefly luciferase (FLuc) qHTS assay for identification of artifact compounds. (AID 1845220); note: nearly all actives have a fitted effect of over 60% in size; note: potency is the fitted concentration of half-maximal effect;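 for activity change, negative = inhibition: series mostly up to about 54 µM; plate controls were DMSO vehicle for no effect and no enzyme for full effect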
Method in brief: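 In this counter-screen for luciferase artifacts, test compounds met substrate (10 uM each luciferin and ATP) before 10 nM enzyme started the reaction. Light output was measured 5 min later.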

[3] = Primary fluorescence-based thiol-reactive (MSTI) qHTS assay for identification of artifact compounds. (AID 1845221);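 note: series mostly up to about 54 µM; thiol-reactive compounds lower the probe fluorescence signal; nearly all actives have a fitted effect of over 65% in size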
Method in brief: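 MSTI probe at 4 uM final in 2% DMSO/PBS pH 7.4; compounds, 1 h at room temperature in dark. Fluorescence Ex/Em 525/598 nm, normalised to Acetyl-MSTI and MSTI, fitted to 4-parameter Hill.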

[4] = test system: Nanoluciferase (engineered Oplophorus gracilirostris luciferase); experiment: Primary Nanoluciferase (NLuc) qHTS assay for identification of artifact compounds. (AID 1845222);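 note: NLuc secreted into diluted conditioned medium of S16 cells; series mostly up to about 54 µM; 0% = DMSO and -100% = no enzyme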
Method in brief: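 Using secreted nanoluciferase in S16 culture medium (0.22 um filtered, 1:55 dilution), compounds were preincubated 15 min at RT. Signal was generated with Nano-Glo reagent (1:100) over 5 min.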

[5] = Primary redox qHTS assay for identification of artifact compounds. (AID 1845223)
Method in brief: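 Amplex Red (25 uM) and HRP (250 mU/mL) in HBSS, with compounds for 15 min, then 250 uM DTT for 30 min, room temperature, dark. Fluorescence 525/598 nm read; normalized to DMSO and 10 uM DA3003; Hill fit.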

[6] = Quantitative High-Throughput drug screen in 47 multiple myeloma cell lines against the NCATS MIPE library collection: Delta47_JCRB cell viability assay (AID 1918925; note: nearly all actives have a fitted effect of over 45% in size; note: potency is the fitted concentration of half-maximal effect)
Method in brief: (§1)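 Myeloma cells (500 per well) were exposed to MIPE 4.0 compounds by pin transfer and incubated 48 hours at 37C, 5% CO2. Viability was read as ATP by CellTiter-Glo luminescence, normalised to DMSO (100%) and media-only (0%) wells.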

[7] = Quantitative High-Throughput drug screen in 47 multiple myeloma cell lines against the NCATS MIPE library collection: ARP1_JJKsccF8 cell viability assay (AID 1918928; note: nearly all actives have a fitted effect of over 40% in size; note: potency is the fitted concentration of half-maximal effect)
Method in brief: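 Myeloma cells, 500 per well, were exposed to MIPE 4.0 drugs by pin transfer for 48 h at 37 °C, 5% CO2. Viability was read as ATP luminescence with CellTiter-Glo, normalised to DMSO-only (100%) and medium-only (0%) wells.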

[8] = Quantitative High-Throughput drug screen in 47 multiple myeloma cell lines against the NCATS MIPE library collection: FR4_PLB cell viability assay (AID 1918924; note: nearly all actives have a fitted effect of over 35% in size; note: potency is the fitted concentration of half-maximal effect)
Method in brief: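 CellTiter-Glo luminescence (ATP) after 48 h compound exposure, 37C/5% CO2; 500 cells/well; MIPE 4.0 approved/investigational drugs pinned in; DMSO = 100%, media only = 0% viability.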

[9] = Quantitative High-Throughput drug screen in 47 multiple myeloma cell lines against the NCATS MIPE library collection: EJM_DSMZ cell viability assay (AID 1918926; note: nearly all actives have a fitted effect of over 30% in size; note: potency is the fitted concentration of half-maximal effect)
Method in brief: as §1

[10] = Quantitative High-Throughput drug screen in 47 multiple myeloma cell lines against the NCATS MIPE library collection: AMO1_DSMZ cell viability assay (AID 1918927; note: nearly all actives have a fitted effect of over 30% in size; note: potency is the fitted concentration of half-maximal effect)
Method in brief: as §1

CN(C)C(=O)[C@H](O)[C@H](Cc1ccccc1)NC(=O)c1cc2cc(Cl)ccc2[nH]1
inactive: Potency [1] | Potency [2] | Potency [3] | outcome [4] | outcome [5]
active: Potency [6] 4.18 µM | Potency [7] 16.6 µM

c1cnc2cc3c(cc2n1)C1CNCC3C1
inactive: Potency [1] | Potency [2] | outcome [4] | outcome [5] | Potency [8] | Potency [9] | Potency [10] | Potency [7]

Cc1nc(Nc2ncc(C(=O)Nc3c(C)cccc3Cl)s2)cc(N2CCN(CCO)CC2)n1
inactive: Potency [1] | Potency [2] | Potency [3] | outcome [4] | outcome [5]

O=C(O)c1cccc(-c2noc(-c3ccccc3F)n2)c1
inactive: Potency [1] | Potency [3] | outcome [5] | Potency [8] | Potency [9]
active: Potency [2] 6.7 nM

COc1cc2c(N3CCN(C(=O)Nc4ccc(OC(C)C)cc4)CC3)ncnc2cc1OCCCN1CCCCC1
active: Potency [6] 8.33 µM
inactive: Potency [1] | Potency [2] | Potency [3] | outcome [4] | outcome [5] | Potency [10]

CN(c1nccc(=O)[nH]1)C1CCN(c2nc3ccccc3n2Cc2ccc(F)cc2)CC1
inactive: Potency [1] | Potency [2] | Potency [3] | outcome [4] | Potency [8] | Potency [7]
active: Potency [6] 4.69 µM

CC(C)C[C@H](NC(=O)[C@H](Cc1ccccc1)NC(=O)c1cnccn1)B(O)O
active: Potency [8] 9.3 nM | Potency [9] 16.6 nM | Potency [7] 0.0083 µM
inactive: Potency [1] | Potency [2] | Potency [3] | outcome [4] | outcome [5]

COc1ccc2cc([C@H](C)C(=O)O)ccc2c1
inactive: Potency [1] | Potency [2] | outcome [5] | Potency [8] | Potency [9] | Potency [10] | Potency [7]

CS(=O)(=O)OCCCCOS(C)(=O)=O
inactive: Potency [1] | Potency [6]
active: Potency [8] 4180 nM

CCN(CCO)CCCC(C)Nc1ccnc2cc(Cl)ccc12 (centres undefined)
inactive: activity change, negative = inhibition [1] -25.1% [at 4.52 µM] and 2.25% [at 4.52 µM] | activity change, negative = inhibition [2] -0.741% [at 6.45 µM] | activity change, negative = thiol reactive [3] -3.32% [at 6.41 µM] | activity, negative = inhibition [4] -2.86% [at 6.45 µM] | redox activity (% of DA3003) [5] -6.64% [at 6.41 µM] | Potency [8] | Potency [6] | Potency [9] | Potency [7]

Cc1nccn1CC1CCc2c(c3ccccc3n2C)C1=O (centres undefined)
inactive: Potency [1] | Potency [2] | Potency [3] | outcome [4] | outcome [5] | Potency [8] | Potency [9]

Cc1cc(O)c2c(c1)C(=O)c1cc(O)cc(O)c1C2=O
active: Potency [8] 418 nM
inactive: Potency [1] | Potency [6]

O=C(OC1C[C@H]2CC[C@@H](C1)[N+]21CCCC1)C(O)(c1ccccc1)c1ccccc1 (some centres undefined)
inactive: Potency [1] | Potency [2] | Potency [3] | outcome [4] | outcome [5] | Potency [8] | Potency [9] | Potency [10] | Potency [7]

CC(=O)NC[C@H]1CN(c2ccc(N3CCOCC3)c(F)c2)C(=O)O1
inactive: Potency [1] | Potency [2] | Potency [3] | outcome [4] | outcome [5] | Potency [8] | Potency [9]
active: Potency [7] 18.7 µM

Cc1cccc(C#Cc2ccccc2)n1
active: Potency [7] 20.9 µM
inactive: Potency [1] | Potency [8] | Potency [9] | Potency [10]

CCN(CC)C(=S)SSC(=S)N(CC)CC
active: Potency [8] 7.4 nM | Potency [9] 6.6 nM | Potency [10] 0.0372 µM | Potency [7] 0.0235 µM
inactive: Potency [1]

Nc1ncn([C@H]2C[C@H](O)[C@@H](CO)O2)c(=O)n1
inactive: Potency [1] | Potency [8] | Potency [9]

C[Se]CCC(N)C(=O)O (centres undefined)
inactive: Potency [1] | Potency [8] | Potency [6] | Potency [9] | Potency [7]

Cc1ccc(C)c(OCCCC(C)(C)C(=O)O)c1
inactive: Potency [1] | Potency [8] | Potency [7]
active: Potency [6] 16.6 µM

Oc1ccc(OCc2ccccc2)cc1
active: Potency [7] 18.7 µM
inactive: Potency [1] | Potency [8] | Potency [9] | Potency [10]

NS(=O)(=O)c1cc(C(=O)O)c(NCc2ccco2)cc1Cl
inactive: Potency [1] | Potency [8] | Potency [6] | Potency [9] | Potency [7]

O=c1oc2cc(O)ccc2s1
inactive: Potency [1] | Potency [8] | Potency [9]

Cc1ncc([N+](=O)[O-])n1CC(C)O (centres undefined)
inactive: Potency [1] | Potency [8] | Potency [9] | Potency [10] | Potency [7]

CC(C)c1ccc2oc3nc(N)c(C(=O)O)cc3c(=O)c2c1
inactive: Potency [8] | Potency [9] | Potency [10]
active: Potency [1] 12.8 µM and 8.06 µM

Nc1ccc(S(N)(=O)=O)cc1
inactive: Potency [1] | Potency [8] | Potency [6] | Potency [9] | Potency [10] | Potency [7]

C[C@@H](c1ncncc1F)[C@](O)(Cn1cncn1)c1ccc(F)cc1F
inactive: Potency [1] | Potency [8] | Potency [6] | Potency [9] | Potency [7]

CN(C)c1ccc2nc3ccc(=[N+](C)C)cc-3sc2c1
inactive: Potency [1]
active: Potency [8] 1870 nM | Potency [9] 469 nM | Potency [10] 8.33 µM | Potency [7] 1.66 µM

Nc1nc(N)c(N=O)c(OCC2CCCCC2)n1
active: Potency [8] 18700 nM | Potency [9] 10500 nM | Potency [10] 13.2 µM | Potency [7] 14.8 µM
inactive: Potency [1]

— PubChem BioAssay (NCATS)
